Data from the supplement of paper PMC3545927.
The other results are listed elsewhere or left out. How many sequences the whole screen found active is unknown.

B1: HC681 (peptide)
chain: CAGCIITSLTAGNASASA
B2: HC1795 (peptide)
chain: CAHEMEECSQAGNASASA
B3: FS-992 (peptide)
chain: CAEPPRPRRGAGNASASA
B4: FS-258 (peptide)
chain: CAKNSRKLRGAGNASASA
B5: FS-421 (peptide)
chain: CAGALRPRRGAGNASASA
B6: FS-1472 (peptide)
chain: CAPIIRKSRGAGNASASA
B7: FS-68 (peptide)
chain: CAPGRRPRRGAGNASASA
B8: HC1120 (peptide)
chain: CALIAFASRGAGNASASA
B9: FS-10 (peptide)
chain: CAASSRPRRGAGNASASA
B10: HC506 (peptide)
chain: CAHLHQNIVDAGNASASA
B11: HC324 (peptide)
chain: CASPTTALVMAGNASASA
B12: FS-3198 (peptide)
chain: CARNRRIITVAGNASASA
B13: FS-2764 (peptide)
chain: CARQRRLVLVAGNASASA
B14: FS-2509 (peptide)
chain: CARQRRAITVAGNASASA
B15: FS-1770 (peptide)
chain: CARQRRARFVAGNASASA
B16: FS-2508 (peptide)
chain: CARQRRAFQVAGNASASA
B17: FS-2551 (peptide)
chain: CARERRYSTVAGNASASA
B18: FS-2064 (peptide)
chain: CARQPRVDFVAGNASASA

Target: furin, P09958
Sequence (P09958 whole entry): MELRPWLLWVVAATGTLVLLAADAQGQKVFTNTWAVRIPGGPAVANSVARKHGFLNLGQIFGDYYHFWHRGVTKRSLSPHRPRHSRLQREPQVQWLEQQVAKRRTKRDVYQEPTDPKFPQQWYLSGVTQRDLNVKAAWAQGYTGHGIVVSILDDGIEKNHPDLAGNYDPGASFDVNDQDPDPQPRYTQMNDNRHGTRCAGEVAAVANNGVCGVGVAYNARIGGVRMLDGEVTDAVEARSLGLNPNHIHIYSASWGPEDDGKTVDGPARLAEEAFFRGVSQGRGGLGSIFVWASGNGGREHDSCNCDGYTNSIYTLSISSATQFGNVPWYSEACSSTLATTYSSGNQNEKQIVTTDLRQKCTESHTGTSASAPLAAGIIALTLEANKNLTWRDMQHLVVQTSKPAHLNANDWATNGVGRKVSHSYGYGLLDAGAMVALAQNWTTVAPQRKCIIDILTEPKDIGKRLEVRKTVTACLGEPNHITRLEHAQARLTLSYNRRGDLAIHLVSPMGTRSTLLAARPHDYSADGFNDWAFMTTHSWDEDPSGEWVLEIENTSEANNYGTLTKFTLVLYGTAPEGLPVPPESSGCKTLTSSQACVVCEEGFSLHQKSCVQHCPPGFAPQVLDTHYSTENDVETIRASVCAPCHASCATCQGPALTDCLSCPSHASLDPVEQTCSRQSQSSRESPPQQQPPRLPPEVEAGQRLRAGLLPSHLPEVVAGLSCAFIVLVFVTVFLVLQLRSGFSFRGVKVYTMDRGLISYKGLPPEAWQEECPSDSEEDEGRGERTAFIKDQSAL
Assay: furin cleavage Z-score vs untreated control; higher = more cleavage, active = 3.5 or more, inactive = 1 or less, 8 variable residues between constant flanks
In short: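 Abundance of DNA freed from bead-bound 8-mer peptide–cDNA fusions by purified furin was measured as sequencing read counts after PCR adapter tagging. Cutting ran 7.5, 15 or 30 min in 0.01 ml of 50 mM HEPES pH 7.5 with CaCl2 and NaCl at 1:10 enzyme:substrate. The cleavage Z-score expresses these log counts against furin-free reactions after lowess adjustment and median absolute deviation scaling.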

Sequence	furin cleavage Z-score (7.5 min)	furin cleavage Z-score (15 min)	furin cleavage Z-score (30 min)
B1	-0.591 (inactive)	-0.913 (inactive)	-0.483 (inactive)
B2	0.638 (inactive)	-0.825 (inactive)	0.0903 (inactive)
B3	-0.496 (inactive)	-0.299 (inactive)	0.0496 (inactive)
B4	0.0851 (inactive)	1.03	2.96
B5	1.31	0.929 (inactive)	0.673 (inactive)
B6	10 (active)	10.9 (active)	7.97 (active)
B7	10.4 (active)	9.49 (active)	8.86 (active)
B8	0.403 (inactive)	-0.694 (inactive)	0.0807 (inactive)
B9	5.57 (active)	4.59 (active)	4.78 (active)
B10	-0.675 (inactive)	-0.105 (inactive)	-1.09 (inactive)
B11	0.089 (inactive)	-0.626 (inactive)	-1.02 (inactive)
B12	0.0348 (inactive)	-1.25 (inactive)	0.314 (inactive)
B13	-0.772 (inactive)	-0.609 (inactive)	1.17
B14	4.39 (active)	7.17 (active)	7.22 (active)
B15	6.58 (active)	8.49 (active)	7.14 (active)
B16	1.92	4.22 (active)	6.29 (active)
B17	-0.101 (inactive)	1.01	0.281 (inactive)
B18	-1.17 (inactive)	-0.264 (inactive)	-0.469 (inactive)
